Experimental data reported in PubChem BioAssay AID1159580 (chemical genetic matrix, 2015).
Several values for one entry are separate records, joined by “and”; a condition that tells them apart may be missing. Identical values can stand only once. Out of some 5,500 compounds screened, about 2,000 (36%) were called active. About 18% were inconclusive and are not listed. Cut-off read from the data, not from the text of the source: active = normalized growth mostly below about 0.91 (no sharp cut-off); inconclusive = no clear call, values can overlap the other calls; inactive = mostly above about 0.92. The list shows a part of the results.

Assay: chemical genetic growth profiling, strain panel (AID 1159580);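 note: tested at 20 µM; growth read once vehicle control cultures reached saturation at 30 °C; 1 = growth at the plate median or of vehicle wells; lower values mean less growth of the strain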
Settings: S. cerevisiae deletion strains, growth OD

Measured: normalized growth

CC1OC1P(=O)(O)O (stereo not given)
inactive: locus YAL021C, strain ccr4, active compounds read low 1 | locus YAL026C, strain drs2, active compounds read low 1.02 | locus YAL030W, strain snc1, active compounds read low 0.998 | locus YAL040C, strain CLN3, active compounds read low 0.959 | locus YBL061C, strain skt5, active compounds read low 0.996 | locus YBR009C, strain hhf1, active compounds read low 0.978 | locus YBR021W, strain FUR4, active compounds read low 0.973 | locus YBR023C, strain chs3, active compounds read low 0.988 | locus YBR171W, strain sec66, active compounds read low 1 | locus YBR229C, strain ROT2, active compounds read low 0.994 | locus YBR231C, strain swc5, active compounds read low 0.992 | locus YBR279W, strain paf1, active compounds read low 0.991 | locus YCL011C, strain gbp2, active compounds read low 1.03 | locus YCL016C, strain dcc1, active compounds read low 0.984 | locus YCL029C, strain bik1, active compounds read low 0.993 | locus YCL061C, strain MRC1 (second series), active compounds read low 1.01 | locus YCL069W, strain vba3, active compounds read low 1 | locus YCR088W, strain abp1, active compounds read low 1 | locus YDL005C, strain med2, active compounds read low 0.977 | locus YDL035C, strain GPR1, active compounds read low 0.991 | locus YDL040C, strain nat1, active compounds read low 0.991 | locus YDL074C, strain BRE1, active compounds read low 1.04 | locus YDL101C, strain DUN1, active compounds read low 0.992 | locus YDL134C, strain PPH21, active compounds read low 0.977 | locus YDL185W, strain tfp1, active compounds read low 0.979 | locus YDL192W, strain arf1, active compounds read low 0.991 | locus YDR001C, strain nth1, active compounds read low 1 | locus YDR069C, strain doa4, active compounds read low 0.986 | locus YDR101C, strain arx1, active compounds read low 1 | locus YDR137W, strain rgp1, active compounds read low 1.01 | locus YDR150W, strain NUM1, active compounds read low 0.994 and 1 | locus YDR159W, strain sac3, active compounds read low 0.934 | locus YDR162C, strain NBP2, active compounds read low 0.987 | locus YDR195W, strain ref2 0.983 | locus YDR297W, strain sur2, active compounds read low 1.01 | locus YDR318W, strain mcm21, active compounds read low 0.984 | locus YDR334W, strain swr1, active compounds read low 1 | locus YDR335W, strain msn5, active compounds read low 0.996 | locus YDR363W, strain ESC2, active compounds read low 0.974 | locus YDR388W, active compounds read low 0.988 | locus YDR392W, strain spt3, active compounds read low 0.892 | locus YDR502C, strain sam2, active compounds read low 0.983 | locus YEL003W, strain gim4, active compounds read low 1 | locus YEL037C, strain rad23, active compounds read low 1 | locus YEL061C, strain CIN8 (second series), active compounds read low 1 | locus YEL061C, strain CIN8, active compounds read low 1 | locus YER002W, strain NOP16, active compounds read low 0.978 | locus YER015W, strain faa2, active compounds read low 0.981 | locus YER016W, strain bim1, active compounds read low 0.974 | locus YER110C, active compounds read low 0.987 | locus YER111C, strain swi4, active compounds read low 1 | locus YER155C, strain BEM2 (second series), active compounds read low 0.965 | locus YER155C, strain BEM2, active compounds read low 0.994 | locus YER167W, strain BCK2, active compounds read low 0.973 | locus YFR010W, strain ubp6, active compounds read low 1 | locus YGL078C, strain dbp3, active compounds read low 0.988 | locus YGL086W, strain mad1, active compounds read low 1 | locus YGL167C, strain pmr1, active compounds read low 0.997 | locus YGL173C, strain kem1, active compounds read low 0.99 | locus YGL227W, strain vid30, active compounds read low 1 | locus YGL240W, strain doc1, active compounds read low 0.968 | locus YGL248W, strain PDE1, active compounds read low 1.01 | locus YGL253W, strain hxk2, active compounds read low 1.03 | locus YGR078C, strain PAC10, active compounds read low 1.02 | locus YGR135W, strain pre9, active compounds read low 0.966 | locus YGR252W, strain gcn5, active compounds read low 0.982 | locus YHR013C, strain ard1, active compounds read low 0.987 | locus YHR027C, strain rpn1, active compounds read low 0.993 | locus YHR030C, strain SLT2, active compounds read low 0.994 | locus YHR079C, strain IRE1 (second series), active compounds read low 0.989 | locus YHR094C, strain hxt1, active compounds read low 0.987 | locus YHR129C, strain ARP1, active compounds read low 0.987 | locus YHR142W, strain chs7, active compounds read low 1.01 | locus YHR200W, strain rpn10, active compounds read low 0.989 | locus YIL066C, strain RNR3, active compounds read low 1 | locus YIL073C, strain SPO22, active compounds read low 0.944 | locus YIL125W, strain kgd1, active compounds read low 0.992 | locus YIR030C, strain dcg1, active compounds read low 0.985 | locus YJL092W, strain hpr5, active compounds read low 1 | locus YJL095W, strain BCK1 (second series), active compounds read low 0.998 | locus YJL095W, strain BCK1, active compounds read low 1.01 | locus YJL115W, strain asf1, active compounds read low 1 | locus YJL129C, strain trk1, active compounds read low 1.01 | locus YJL134W, strain LCB3, active compounds read low 0.989 | locus YJL154C, strain vps35, active compounds read low 0.996 | locus YJL164C, strain tpk1, active compounds read low 0.986 | locus YJL166W, strain qcr8, active compounds read low 0.986 | locus YJL168C, strain set2, active compounds read low 0.989 | locus YJL187C, strain SWE1 (second series), active compounds read low 1.02 | locus YJR043C, strain POL32, active compounds read low 1.01
